The source of these data is PubChem BioAssay.

Calls of active or inactive are those of the source. Unless noted, the rule behind the calls is not given here.

The nature of assay [1]: resazurin metabolic signal in HepG2 cells – cell-based, resazurin fluorescence, 24 h, PK04 Diversity Set, profiling panel (AID 1172). Particulars: HepG2 viability, higher = more signal. (Resazurin is reduced to fluorescent resorufin, in cell work by metabolically active cells.)
A short description of assay [2]: budding yeast growth changes without added modifier – OD600, strain BY4716, 24 h, basal condition, primary screen (AID 1173). As to conditions: S. cerevisiae BY4716 growth, OD600, 24 h; higher = more signal, called active from +8 up or from −8 down.
A short description of assay [3]: viability profiling in MM1S myeloma cells – cell-based, resazurin fluorescence, basal, 24 h, PK04 Diversity Set, profiling panel (AID 1174).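 Note: MM1S multiple myeloma cell line.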 As to conditions: higher = more signal, called active from +8 up or from −8 down.
Assay [4] deals with Dihydroorotate dehydrogenase (quinone), mitochondrial (Plasmodium falciparum (isolate 3D7)) (UniProt Q08210). Kind of assay: inhibition of P. falciparum DHODH – biochemical, C-terminal His tag, absorbance 600 nm, primary screen (AID 1175).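 Note: recombinant parasite enzyme with a five histidine tag at its C terminus.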 As to conditions: PfDHODH enzyme, DCIP absorbance 600 nm; higher = more signal, called active from +8 up or from −8 down.
Chain of Dihydroorotate dehydrogenase (quinone), mitochondrial (Plasmodium falciparum (isolate 3D7)) (Q08210 whole entry, looked up): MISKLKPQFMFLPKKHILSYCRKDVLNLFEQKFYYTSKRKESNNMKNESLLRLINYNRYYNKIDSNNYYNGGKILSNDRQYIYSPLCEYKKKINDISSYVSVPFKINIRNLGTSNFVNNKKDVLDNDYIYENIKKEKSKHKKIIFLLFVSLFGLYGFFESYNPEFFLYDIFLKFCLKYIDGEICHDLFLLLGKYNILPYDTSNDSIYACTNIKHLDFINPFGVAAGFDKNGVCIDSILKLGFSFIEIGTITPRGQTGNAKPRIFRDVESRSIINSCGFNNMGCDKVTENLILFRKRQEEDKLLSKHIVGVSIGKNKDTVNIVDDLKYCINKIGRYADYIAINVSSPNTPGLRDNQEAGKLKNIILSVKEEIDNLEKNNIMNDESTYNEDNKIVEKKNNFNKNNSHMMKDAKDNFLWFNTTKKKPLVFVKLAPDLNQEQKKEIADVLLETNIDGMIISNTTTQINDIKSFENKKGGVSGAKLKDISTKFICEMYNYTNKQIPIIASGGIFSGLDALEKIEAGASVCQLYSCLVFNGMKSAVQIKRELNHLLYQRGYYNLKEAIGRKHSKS
Assay [5] can be described thus: inhibition of PAO1 biofilm formation – strain PAO1, LB-PBS medium, absorbance 600 nm, primary screen (AID 1176). As to conditions: P. aeruginosa PAO1 growth/biofilm, A600, 12 h; higher = more signal.
Assay [6] in a line: growth modulation of vineyard yeast isolate – strain RM11-1a, OD600, basal, 24 h, primary screen (AID 1177).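 Note: cultures grown under basal conditions with no added stressor.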 Particulars: S. cerevisiae RM11-1a growth, OD600, 24 h; higher = more signal, called active from +8 up or from −8 down.
Assay [7] in a line: growth of efflux-deficient E. coli DRC39 – strain DRC39, OD650, 24 h, E. coli filamentation inducers, primary screen (AID 1178).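 Note: growth measured as culture turbidity by optical density at 650 nm.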 Particulars: E. coli DRC39 acrAB, higher = more signal, called active from +8 up or from −8 down.
Assay [8] is described as follows: growth of efflux-deficient E. coli DRC39 – strain DRC39, OD650, 48 h, E. coli filamentation inducers, primary screen (AID 1179).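 Note: screen aims at cell division blockers that make cells filament.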 As to conditions: E. coli DRC39 delta-acrAB growth, higher = more signal, called active from +8 up or from −8 down.
The nature of assay [9]: viability profiling in RPMI8226 myeloma cells – cell-based, resazurin fluorescence, basal, 24 h, PK04 Diversity Set, profiling panel (AID 1180).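 Note: RPMI8826 multiple myeloma cell line at 5000 cells per well.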 Particulars: higher = more signal.
Assay [10] deals with E3 ubiquitin-protein ligase XIAP (Homo sapiens) (UniProt P98170). The experiment in a line: small molecules binding XIAP protein – biophysical, small-molecule microarray, fluorescence 635 nm, primary screen (AID 1181).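 Note: score merges 667 nm emission and signal to noise over triplicate slides.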 Particulars: higher = more signal.
Chain of E3 ubiquitin-protein ligase XIAP (Homo sapiens) (P98170 whole entry, looked up, the tested form may be a part): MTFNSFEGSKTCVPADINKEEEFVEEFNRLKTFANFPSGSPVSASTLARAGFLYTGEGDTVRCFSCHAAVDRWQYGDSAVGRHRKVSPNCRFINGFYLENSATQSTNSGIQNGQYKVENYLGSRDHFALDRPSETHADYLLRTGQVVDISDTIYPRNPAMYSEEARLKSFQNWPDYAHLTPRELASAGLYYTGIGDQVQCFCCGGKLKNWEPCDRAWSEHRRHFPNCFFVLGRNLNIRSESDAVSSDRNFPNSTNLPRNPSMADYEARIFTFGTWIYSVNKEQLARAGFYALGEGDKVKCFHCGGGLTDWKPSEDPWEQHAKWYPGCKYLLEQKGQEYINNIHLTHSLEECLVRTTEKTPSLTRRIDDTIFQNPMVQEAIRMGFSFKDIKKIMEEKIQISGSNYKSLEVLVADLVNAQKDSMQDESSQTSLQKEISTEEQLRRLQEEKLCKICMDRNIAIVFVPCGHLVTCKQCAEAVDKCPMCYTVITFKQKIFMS
Assay [11] deals with XIP peptide (Xip251-270) binding. The experiment in a line: XIP fragment 251-270 binding compounds – biochemical, small-molecule microarray, fluorescence 635/667 nm, 0.1 µg/mL protein, primary screen (AID 1182). Particulars: fluorescent protein binding, 635 nm, higher = more signal, called active from +8 up or from −8 down.
The next assay has as its system XIP peptide (Xip251-270). Kind of assay: compounds binding XIP fragment 251-270 – biochemical, small-molecule microarray, fluorescence 635/667 nm, 0.5 µg/mL protein, primary screen (AID 1183). Particulars: fluorescence 635 nm, higher = more signal.
Assay [12] is described as follows: blood-stage malaria parasite viability loss – strain 3D7, DAPI fluorescence, 100 nL, primary screen (AID 1184).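 Note: parasites grown inside human red blood cells in medium with human serum.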 Particulars: P. falciparum 3D7 growth, 3 d, higher = more signal.
Assay [13] deals with Homeobox protein Hox-A13 (Mus musculus) (UniProt Q62424). Kind of assay: disruptors of Hoxa13 oligonucleotide interaction – biochemical, fluorescence polarization, labeled oligonucleotide, primary screen (AID 1185). Particulars: Hoxa13:DNA binding, 15 min, higher = more signal, called active from +8 up or from −8 down.
Chain of Homeobox protein Hox-A13 (Mus musculus) (Q62424 whole entry, looked up): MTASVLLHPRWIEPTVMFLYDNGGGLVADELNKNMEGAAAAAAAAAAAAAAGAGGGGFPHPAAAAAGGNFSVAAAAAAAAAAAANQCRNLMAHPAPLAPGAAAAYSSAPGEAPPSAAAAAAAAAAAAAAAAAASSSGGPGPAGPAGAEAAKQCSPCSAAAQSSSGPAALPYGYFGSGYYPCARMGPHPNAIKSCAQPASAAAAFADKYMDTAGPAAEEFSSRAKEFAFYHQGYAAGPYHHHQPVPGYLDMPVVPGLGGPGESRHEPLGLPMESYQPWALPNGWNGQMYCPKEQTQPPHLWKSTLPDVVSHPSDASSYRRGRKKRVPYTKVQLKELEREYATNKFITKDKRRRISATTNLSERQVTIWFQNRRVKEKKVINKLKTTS
Assay [14] in a line: blockers of DNA damage checkpoint Chk1 activation – imaging, HeLa, hydroxyurea, phospho-Chk1 antibody, percent positive cells, primary screen (AID 1186). As to conditions: hydroxyurea-induced phospho-Chk1 immunofluorescence imaging, higher = more signal.
Assay [15] is described as follows: blockers of DNA damage checkpoint Chk1 activation – imaging, HeLa, hydroxyurea, phospho-Chk1 nuclear intensity, primary screen (AID 1187). As to conditions: hydroxyurea-induced phospho-Chk1 immunofluorescence imaging, higher = more signal.

In the case of `[N-]=[N+]=NCc1ccccc1C[C@@]1(C(=O)NCC(O)CO)N=C(c2ccc(OCCCO)cc2)O[C@@H]1c1ccccc1` (some centres not stated), the z-score was -1.07 in assay [1]; -2.07 (inactive) in assay [2]; -0.243 (inactive) in [3]; 0.466 (inactive) in assay [5]; 0.355 (inactive) in [6]; 1.39 (inactive) in [7]. The z-score in assay [8] is 0.322 (inactive); in [9], -0.645; in assay [12], -2.03; in assay [13], -4.12 (inactive); in [14], -0.0558 (inactive); in assay [15], 0.274 (inactive). Further, the composite z-score in assay [4] was -0.0675 (inactive); in assay [10] it was 0.19; in assay [11], 0.691 (inactive); in the assay with XIP peptide (Xip251-270), 0.684.
Turning to `CC(C)NC(=O)[C@@H]1c2ccccc2C(=O)N(C(C)C)[C@H]1c1ccc(CO)cc1`, the z-score in assay [1] is 1.02; in assay [2], -0.37 (inactive); in assay [3] it was 0.537 (inactive); in assay [5], -0.397 (inactive); in [6], 0.0971 (inactive); in assay [7], 0.494 (inactive). Moreover, the z-score in [8] is 0.671 (inactive); in assay [9] it was 0.135; in assay [12] it was -0.25; in assay [13] it was -2.52 (inactive); in assay [14], -0.0669 (inactive); in assay [15], 0.385 (inactive). In addition, the composite z-score in assay [4] is 0.654 (inactive); in assay [10], -0.398; in assay [11] it was 0.736 (inactive); in the assay with XIP peptide (Xip251-270), 0.226.
On to `C=CCC(OC(C)=O)[C@@H]1[C@@H](N(Cc2ccc(-c3cccc(C(F)(F)F)c3)o2)C(=O)c2cccc3ccccc23)c2cc(OCCCO)ccc2N1C(=O)Cc1ccc2ccccc2c1` (some centres not stated), for which the z-score in assay [1] is -0.496; in assay [2], -0.721 (inactive); in assay [3] it was -0.291 (inactive); in assay [5], -0.935 (inactive); in [6] it was -0.0974 (inactive); in [7] it was 0.525 (inactive). The z-score in [8] is 0.235 (inactive); in [9], -0.638; in [12], -1.78; in assay [13], -3.09 (inactive); in assay [14], 0.233 (inactive); in assay [15], 0.504 (inactive). The composite z-score was 0.22 (inactive) in assay [4], -0.242 in [10], -0.16 (inactive) in assay [11] and 0.0499 with XIP peptide (Xip251-270).
In the case of `CS(=O)(=O)CCOC(=O)C1=CC(CCCO)=CC(c2ccc(CN3CCCC3)cc2)N(Cc2cccc(OC(F)(F)F)c2)C=C1C(=O)OCCS(C)(=O)=O` (configuration not stated), the z-score in assay [1] is -0.207; in [2] it was -3.9 (inactive); in [3], -0.527 (inactive); in [5], 1.24 (inactive); in assay [6], 1.01 (inactive); in [7], 0.669 (inactive). The z-score in assay [8] is 0.399 (inactive); in assay [9], 0.0703; in [12], -2.79; in assay [13] it was -1.82 (inactive); in assay [14], 0.157 (inactive); in assay [15], 1.28 (inactive). Moreover, the composite z-score was -1.03 (inactive) in [4], -0.24 in assay [10], 0.211 (inactive) in assay [11] and 0.584 in the assay with XIP peptide (Xip251-270).
Regarding `CC(C)[Si](C#CCCCC#N)(O[C@H](c1ccccc1)c1cn(Cc2cccc(Cl)c2)nn1)C(C)C`, the z-score is 0.36 in assay [1]; -0.718 (inactive) in assay [2]; 0.109 (inactive) in [3]; 1.25 (inactive) in assay [5]; -0.358 (inactive) in assay [6]; -0.0251 (inactive) in assay [7]. For the same compound, the z-score in assay [8] is -0.203 (inactive); in assay [9], -0.701; in assay [12] it was -1.06; in assay [13], -0.527 (inactive); in assay [14], -0.628 (inactive); in assay [15], -0.968 (inactive). The composite z-score in assay [4] was 0.369 (inactive); in [10], 0.149; in assay [11], -0.186 (inactive); with XIP peptide (Xip251-270), 0.605.
Turning to `O=C(O)[C@H]1C[C@H]2C(=O)N3CCC[C@H]3C(=O)N2[C@H]1c1ccc(O)cc1`, the z-score in [1] was 0.684; in [2], -0.171 (inactive); in assay [3], 1.1 (inactive); in [5], 0.0778 (inactive); in assay [6], 0.208 (inactive); in assay [7], 0.408 (inactive). The z-score in assay [8] was 0.715 (inactive); in assay [9] it was 1.07; in [12], 0.351; in assay [13], -1.01 (inactive); in assay [14], 0.272 (inactive); in [15] it was 0.267 (inactive). For the same compound, the composite z-score was -0.453 (inactive) in assay [4], 0.125 in assay [10], -0.469 (inactive) in assay [11] and -0.0016 in the assay on XIP peptide (Xip251-270).
`C=CCNC(=O)[C@@H]1[C@H]2C(=O)O[C@H](c3ccccc3)[C@H](c3ccccc3)N2[C@H](c2ccc(OCCO)cc2)[C@@]12C(=O)N(C(=O)OCCOC)c1ccc(C#CCNC(N)=O)cc12`: the z-score in assay [1] was -1.09; in assay [2], 1.04 (inactive); in [3] it was -0.58 (inactive); in assay [5], 0.958 (inactive); in assay [6], 2.78 (inactive); in [7], 0.589 (inactive). Further, the z-score in assay [8] was 0.0924 (inactive); in assay [9], 0.853; in assay [12], -1.29; in [13], -1.4 (inactive); in [14] it was 0.111 (inactive); in [15], 0.487 (inactive). Further, the composite z-score is -0.132 (inactive) in assay [4], -0.16 in [10], -0.121 (inactive) in assay [11] and 0.842 in the assay with XIP peptide (Xip251-270).
